Assay outcomes from PubChem BioAssay.
DRD3 antagonist = qHTS of D3 Dopamine Receptor Antagonist: qHTS; hit rate 2.5% among 360,000; AID 652054, 2013; D3R cells, DiscoveRx beta-arrestin luminescence, antagonist mode; hits give low values; max response, negative = inhibition, %; D(3) dopamine receptor (Homo sapiens), P35462; in the data active means max response below about -50%; inconclusive means no clear call, values can overlap the other calls; further: on the % scale 0 is the no-effect control and ±100 the full control effect
Target sequence (P35462 whole entry, looked up): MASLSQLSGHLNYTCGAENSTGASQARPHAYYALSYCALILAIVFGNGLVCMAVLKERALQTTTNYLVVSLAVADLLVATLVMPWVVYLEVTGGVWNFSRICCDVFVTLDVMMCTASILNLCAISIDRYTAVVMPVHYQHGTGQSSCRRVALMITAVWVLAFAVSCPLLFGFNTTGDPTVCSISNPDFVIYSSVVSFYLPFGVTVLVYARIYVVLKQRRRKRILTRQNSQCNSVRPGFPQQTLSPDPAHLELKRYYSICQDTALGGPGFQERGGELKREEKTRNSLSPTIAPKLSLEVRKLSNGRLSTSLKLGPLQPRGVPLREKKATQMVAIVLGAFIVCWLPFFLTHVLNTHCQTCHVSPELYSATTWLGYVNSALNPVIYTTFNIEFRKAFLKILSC
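Cells plated overnight at 1500 cells/well, then exposed to library compounds with dopamine controls for 90 minutes at 37 degrees C. DiscoveRx reagent added for 30–60 minutes at room temperature; luminescence read, quantitative HTS format.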
IL1B secr inh = qHTS for Inhibitors of Inflammasome Signaling: IL-1-beta AlphaLISA Primary Screen. THP-1 LPS/ATP IL-1B secretion, AlphaLISA, 16 h; hits give low values. activity change, % at 57.5 µM. hit rate 4.7% among 360,000. AID 743279, 2014; in the data active means activity change below about -50%; inconclusive means mostly about -30% to -49%; further: on the % scale 0 is the no-effect control and ±100 the full control effect
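THP-1 cells pretreated 1 hr with compounds (up to 57.5 uM final), then stimulated with LPS (250 ng/mL final) plus ATP (1.25 mM final); secreted IL-1B measured by AlphaLISA after 16 hr, decreased signal indicating inhibition.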
ClpP mod = qHTS Assay for Activators of ClpP. ATP-dependent Clp protease proteolytic subunit (Bacillus subtilis (strain 168)), P80244. purified B. subtilis ClpP, FRET peptide cleavage, 20 min. Potency, µM (titrated, usually from 57.5 µM), for the others: at the top dose activity change, negative = active. hit rate 1.9% among 340,000; active means well fitted falling curve with a large enough effect; inconclusive means small, poorly fitted or top-dose-only effect; inactive means no such curve, though single readings can be large or run the other way; further: potency means the concentration at half of the fitted maximal effect; the source files actives as falling curves though it sought activators and does not explain the sign; nearly all actives have a fitted effect of over 65% in size
Target sequence (P80244 whole entry, looked up): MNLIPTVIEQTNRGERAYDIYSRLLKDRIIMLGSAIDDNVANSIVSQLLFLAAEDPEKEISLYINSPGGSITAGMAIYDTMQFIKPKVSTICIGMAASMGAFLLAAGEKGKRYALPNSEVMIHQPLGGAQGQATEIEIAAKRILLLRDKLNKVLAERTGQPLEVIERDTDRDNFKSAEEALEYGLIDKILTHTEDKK
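FRET quenching reversal measured ClpP activation: 10 microg/mL B. subtilis ClpP at pH 8 with the FRET-FV decapeptide, read at 430 nm after 320 nm excitation. The 20-min minus 0-min signal was scaled between DMSO/no-enzyme wells and ADEP (5.8 microM final).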
DT40 TDP1 no CPT = qHTS for Inhibitors of human tyrosyl-DNA phosphodiesterase 1 (TDP1): qHTS in cells in absence of CPT; DT40 Tdp1-/- hTDP1 cells, no CPT, ATP luminescence, 48 h; hit rate 15% among 420,000; Potency, µM (series often up to 46.2 µM), inactives show at the top dose activity change, negative = growth inhibition, usual class: inhibitors; AID 686978, 2013; further: potency means the concentration at half of the fitted maximal effect; on the % scale 0 is the no-effect control and ±100 the full control effect; nearly all actives have a fitted effect of over 55% in size
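Chicken DT40 Tdp1-/- cells complemented with human TDP1, screened without camptothecin (DMSO vehicle only), 400 cells/well. Compounds pin-transferred, cells incubated at 37 °C for at least 48 hr. Growth read as ATP-dependent luminescence (CellTiter-Glo, 30 min at RT).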
DT40 TDP1 CPT = qHTS for Inhibitors of human tyrosyl-DNA phosphodiesterase 1 (TDP1): qHTS in cells in presence of CPT. chicken DT40 Tdp1-/-;hTDP1 cells + 20 nM CPT, ATP luminescence, 48 h. AID 686979, 2013. Potency, µM (series often up to 46.2 µM), without a hit: top-dose activity change, negative = growth inhibition, hits mostly inhibitors. hit rate 12% among 420,000; further: potency means the concentration at half of the fitted maximal effect; on the % scale 0 is the no-effect control and ±100 the full control effect; nearly all actives have a fitted effect of over 55% in size
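Chicken DT40 Tdp1-/- cells complemented with human TDP1, 400 cells/well, exposed to compounds plus 20 nM camptothecin for at least 48 h at 37 C; viability read as ATP content by CellTiter-Glo luminescence.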
D3 ag = qHTS of D3 Dopamine Receptor Agonist: qHTS; D(3) dopamine receptor (Homo sapiens), P35462; D3R DiscoveRx beta-arrestin cells, luminescence, 90 min; max activation, %; hit rate 0.58% among 410,000; AID 652048, 2013; in the data active means max activation above about 30%; further: 0% is about no effect
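Agonist-mode cell screen: cells plated at 1500/well and incubated overnight at 37 °C, then exposed to library compounds for 90 min at 37 °C. Detection reagent was added for 30–60 min at room temperature, and luminescence was read.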
* hit, by the source's call; ? = inconclusive; . = no result shown. Sampled rows, rich in hits. Any-hit rate of the full collection: about 21%. Unless noted, the call rests on the fitted dose curve; in most records, active means well fitted inhibition curve with a large enough effect; inconclusive means small, poorly fitted or top-dose-only effect; inactive means flat fitted curve, though single readings scatter.

SMILES	DRD3 antagonist	IL1B secr inh	ClpP mod	DT40 TDP1 no CPT	DT40 TDP1 CPT	D3 ag
COc1ccccc1OCCOc1ccc(C(=O)c2ccccc2)cc1	20	-12	-2%	?	18µM*	3
COc1ccc(S(=O)(=O)N(Cc2ccc(OC)c(OC)c2)Cc2ccco2)cc1	6	-14	-3%	18µM*	23µM*	26
CCOc1ccc(/C=C/c2nc(C#N)c(N(C)C)o2)cc1	.	.	5%	15µM*	16µM*	7
COc1ccc(S(=O)(=O)N2CCCCCC2)cc1C(=O)N(C)Cc1ccc(Cl)cc1Cl	-16	-56*	.	?	?	-11
COc1cc(OC)cc(C(=O)NCCN2C(=O)S/C(=C\c3cccs3)C2=O)c1	83	-23	1%	16µM*	16µM*	5
Cc1ccc2c(c1)/C(=C/c1ccccc1C)C(=O)N2	-14	-100*	.	?	-30%	4
Clc1ccc(OCCn2ccnc2)c(Cl)c1	-1	-14	-2%	-17%	-16%	-8
CCN(CC)C(=O)C1=C(C)N(CCCOC)C(=O)C(CC(=O)NC(c2ccccc2)c2ccccc2)C1 (stereo unspecified)	-21	4	0%	7.3µM*	5.8µM*	-11
CCS(=O)(=O)N1CC(=O)N(c2ccc(Cl)cc2C)C(C)(C(=O)NC2CCCCCC2)C1 (stereo unspecified)	.	.	-3%	?	?	3
C[N+]1([O-])[C@@H]2Cc3cc4c(cc3[C@@H]1Cc1cc3c(cc12)OCO3)OCO4 (stereo partly specified)	1	22	-1%	25%	-2%	4
O=C(NC1CCN(C(=O)c2cccc([N+](=O)[O-])c2)CC1)c1ccccc1	-1	30	.	-19%	-1%	-8
CCCCN(C)c1c(C)nc2ccc(C(=O)N3CCN(C(C)=O)CC3)cn12	-5	72	0%	?	?	-1
O=C(CN1C(=O)NC(CCc2ccccc2)C1=O)Nc1cccc(Br)c1 (stereo unspecified)	2	-28	-1%	16µM*	?	0
CC(NC(=O)N1CCOCC1)c1ccccc1 (stereo unspecified)	7	28	-1%	13%	26%	3
O=C(COC(=O)COc1ccccc1)NCc1ccc2c(c1)OCO2	-6	19	1%	-17%	-9%	-3
O=S(=O)(c1ccc(-c2ccon2)s1)N1CCN(c2ccccn2)CC1	4	12	.	-26%	-14%	-2
O=C(Nc1ccc(-c2ccco2)cc1)C1CCCN(Cc2ccc(CO)o2)C1 (stereo unspecified)	-18	-12	-1%	?	?	-1
COc1ccc(S(=O)(=O)Nc2cccc3c2O[C@H](CN(C)Cc2ccc(Cl)c(Cl)c2)[C@@H](C)CN([C@H](C)CO)C3=O)cc1	-18	-56*	-4%	18µM*	21µM*	7
COc1ccc(C(CCNCc2ccc(N(C)C)cc2)c2ccccc2OC)cc1 (stereo unspecified)	-55*	-101*	-2%	15µM*	18µM*	-30
Cc1ccc(N2C(=O)C(Cl)=C(N3CCCCCC3)C2=O)c(C)c1	5	?	-1%	15µM*	?	-5
CCOC(=O)c1cnn(CCOC(=O)C(C)(C)C)c1NC(=O)C(C)(C)C	23	54	0%	-9%	8%	12
COC(=O)c1cc(NC(=O)c2c(Cl)nc3sccn23)cc(C(=O)OC)c1	14	4	-3%	-3%	1%	-2
CC(=O)Nc1ccc(S(=O)(=O)N(C)CC(=O)OCC(=O)N(C)C2CCS(=O)(=O)C2)cc1 (stereo unspecified)	-24	-10	-4%	-4%	-11%	-11
COc1ccc(OC)c(NC(=O)c2cc(S(=O)(=O)N3CCCC3)cn2C)c1	14	-21	5%	-18%	-14%	-9
Cc1cc(C)c(OCC(=O)OCC(=O)NC2CCC(C)CC2)c(C)c1 (stereo unspecified)	1	8	-1%	-15%	-2%	5
SMILES	DRD3 antagonist	IL1B secr inh	ClpP mod	DT40 TDP1 no CPT	DT40 TDP1 CPT	D3 ag
CCCNC(=O)C1(C)CCCN(CCC(=O)c2ccccc2)C1 (stereo unspecified)	0	?	-2%	7.3µM*	5.8µM*	7
CCN(CC)c1ccc(C(=O)OCC(=O)Nc2ccccc2-c2ccccc2)cc1	70	21	?	18µM*	?	15
Cc1ccccc1OCC(=O)NCC(=O)OCC(=O)c1ccc(-c2ccccc2)cc1	.	.	-1%	?	-1%	.
CCOc1ccc(C(=O)NCC(=O)Nc2ccncc2)cc1OCC	3	15	-1%	10%	-6%	-11
CCOCCOC(=O)c1ccc(NC(=O)/C=C/c2ccc(OC)c(OC)c2)cc1	.	.	4%	9.2µM*	26µM*	-10
COCCCn1c(SCCc2ccccc2)nc2cc(OC)c(OC)cc2c1=N	16	-17	-23%	13µM*	16µM*	8
COc1ccc(C[C@H]2c3cc(O)c(OC)cc3CC[N+]2(C)[O-])cc1O (stereo partly specified)	0	-17	4%	21µM*	?	-19
C=C1C(=O)C=C[C@]2(C)C[C@@H]3OC(=O)[C@](C)(O)[C@H]3C[C@@H]12	?	-110*	0%	1.3µM*	1.8µM*	-36
O=C1N[C@H](Cc2ccccc2)COC(=O)[C@@H](Cc2ccc(F)cc2)C/C=C\C[C@H]1CC(=O)N(CCO)Cc1ccccc1	20	-59*	0%	26µM*	?	-14
O=C(Cc1ccc(S(=O)(=O)N2CCOCC2)s1)N1CCN(c2cccc(C(F)(F)F)c2)CC1	18	8	-2%	3.7µM*	7.3µM*	14
COc1ccccc1NC(=S)Nc1cccc2cnccc12	-3	12	-2%	23µM*	26µM*	-5
CCN1CCN(CCCNC(=O)c2ccc3c(c2)N(Cc2ccccc2)CCS3)CC1	5	-27	4%	?	23µM*	-8
COC(=O)c1cn(C(=O)/C=C/c2ccc(OC)c(OC)c2)c2ccccc12	22	-69*	.	16µM*	?	27
